# Measurements published in PubChem BioAssay AID1850 (Southern Research Specialized Biocontainment Screening …, 2009).
# Among all 310,000 compounds or so, about 1,000 (0.32%) were called active. How the calls were made is not given here. The list is a sample of the results. Measured potencies and affinities stand elsewhere.
# Assay: Inhibition of PhoP regulon, Salmonella typhi GFP reporter cells, confirmation, 4 h (AID 1850);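 further: 0% = induced wells with vehicle and 100% = uninduced wells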
# Settings: Salmonella Typhi PhoP-promoter GFP reporter, fluorescence, at 50 µM, stronger effect = higher value
row,SMILES,inhibition
1,O=C(Nc1csc(Cc2c(Cl)cccc2Cl)n1)NN1CCOCC1,-0.65% (inactive)
2,O=C(NCCCN1CCCC1)Nc1ccc(F)cc1,2.17% (inactive)
3,CN1CCN(CCCNC(=O)Nc2ccc([N+](=O)[O-])cc2)CC1,1.78% (inactive)
4,COCC(=O)NNC(=O)Cc1ccc(Cl)cc1,-2.72% (inactive)
5,CC(C)Oc1ccc(Cc2cnc(=S)[nH]c2N)cc1,7.33% (inactive)
6,CC(C)COc1ccc(Cc2cnc(N)nc2N)cc1,15.8% (inactive)
7,CCSc1ccccc1C(=O)N=C1NC(=O)CC2C(=O)NCCN12 (configuration not stated),1.96% (inactive)
8,O=C(COc1ccc(C(=S)N2CCOCC2)cc1)Nc1ccccc1C(F)(F)F,-0.77% (inactive)
9,O=C(NCCCNC(=O)c1ccc(-c2cc(Cl)ccc2Cl)o1)c1cnccn1,9.68% (inactive)
10,COc1cccc(C(=O)NC2=NCCS2)c1OC,2.77% (inactive)
11,CCOC(=O)Nc1c2ccccc2nc2ccccc12,-6.02% (inactive)
12,O=C(O)c1ccc(Nc2c3ccccc3nc3ccccc23)cc1,4.42% (inactive)
13,CC(=O)C1=C(C)NC(=O)NC1c1ccccc1OCC(=O)NCCc1ccccc1 (configuration not stated),2.94% (inactive)
14,Cc1nc2ccc(Br)cn2c1C(=O)N/N=C\c1ccccc1[N+](=O)[O-],-1.1% (inactive)
15,O=C(COc1ccc(Cl)cc1Cl)N1CCCCCC1,3.1% (inactive)
16,Cc1csc(N/N=C\c2cccnc2)n1,-7.97% (inactive)
17,Fc1cccc(/C=N/Nc2ccccn2)c1,-0.26% (inactive)
18,O=C(Nc1ccc(Cl)c(Cl)c1)Nc1nccs1,0.93% (inactive)
19,C(=N\c1nccs1)/c1cccnc1,10.7% (inactive)
20,Clc1cccc(Cl)c1/C=N\Nc1nccs1,-7.79% (inactive)
21,O=C(Nc1ccc(Cl)cc1)Nc1nccs1,-2.29% (inactive)
22,CC(=O)Nc1sc(N/N=C\c2cccc(Cl)c2)nc1-c1cccs1,-2.74% (inactive)
23,FC(F)(F)c1ccc(N/N=C/c2cccnc2)nc1,-6.21% (inactive)
24,Cc1[nH]nc2c1C(c1ccccc1F)NC2=O (configuration not stated),8.34% (inactive)
25,COc1cccc(NC(=O)N(CCN(C)C)C(C)c2cccnc2)c1 (configuration not stated),1.53% (inactive)

row,SMILES,inhibition
1,Cc1ccc(NC(=O)CCn2cnc3ccccc3c2=O)cc1Cl,5.48% (inactive)
2,CCOc1ccc(NS(=O)(=O)c2ccc(C(=O)NCC(c3ccc(OC)cc3)N3CCCC3)cc2)cc1 (configuration not stated),4.44% (inactive)
3,Cc1cccnc1Sc1c([N+](=O)[O-])ncn1C,-0.07% (inactive)
4,O=C(Nc1cccnc1)C1CCC(CNS(=O)(=O)c2cccc3nsnc23)CC1 (configuration not stated),8.22% (inactive)
5,CC(=O)c1cc(F)ccc1OCC(=O)N1CCCc2ccccc21,5.07% (inactive)
6,CN1CCN(c2ccccc2NC(=O)c2ccc(N3CCCC3)c([N+](=O)[O-])c2)CC1,20.3% (inactive)
7,O=S(=O)(Cc1ccccc1Cl)NCCc1ccccc1,0.01% (inactive)
8,Cc1sc(NC(=O)c2ccccc2)c(C(=O)c2ccccc2)c1C,-8.66% (inactive)
9,Cc1nc(NC(=O)c2ccccc2)sc1C,-2.8% (inactive)
10,CCOC(=O)c1sc(NC(=O)c2ccccc2)cc1C,3.11% (inactive)
11,Cc1cc(NC(=O)c2ccccc2)cc(NC(=O)c2ccccc2)c1C,2.54% (inactive)
12,O=C(CSc1cc([N+](=O)[O-])cc(S(=O)(=O)Cc2ccccc2)c1)NC1CC1,-3.36% (inactive)
13,Cc1cccn2c(CNCC3OCCc4ccccc43)c(C(=O)N3CCCCC3)nc12 (configuration not stated),2.24% (inactive)
14,COc1ccc(C(=O)NCCc2cc3ccc(C)c(C)c3[nH]c2=O)cc1OC,-4.33% (inactive)
15,O=C1OCC(CO)(CO)N=C1NNc1ccccc1Cl,8.82% (inactive)
16,O=C1OCC(CO)(CO)N=C1NNc1cc(Cl)ccc1Cl,6.11% (inactive)
17,Cc1cc(C)c(NC(=O)C2CCCN2CCO)c(C)c1 (configuration not stated),6.37% (inactive)
18,Cc1cc(C)cc(NC2=NC3(CCCCC3)N=C(N)N2)c1,18% (inactive)
19,Cc1cccc(NC2=NC3(CCCCC3)N=C(N)N2)c1C,1.1% (inactive)
20,COc1ccc(OC)c(NC2=NC3(CCCC3)N=C(N)N2)c1,-3.8% (inactive)
21,Cc1ccc(NC2=NC3(CCCCC3)N=C(N)N2)c(C)c1,8.94% (inactive)
22,COc1ccc(OC)c(NC2=NC3(CCCCC3)N=C(N)N2)c1,-2.55% (inactive)
23,Cc1ccccc1NC1=NC2(CCCC2)N=C(N)N1,-0.71% (inactive)
24,NC1=NC2(CCCC2)N=C(Nc2ccccc2)N1,0.23% (inactive)
25,Cc1ccc(C)c(NC2=NC3(CCCCC3)N=C(N)N2)c1,-8.53% (inactive)

row,SMILES,inhibition
1,COc1ccc(S(=O)(=O)N2CCCc3ccccc32)cc1[N+](=O)[O-],1.36% (inactive)
2,Clc1ccc(-c2c[n+]3c(n2-c2ccccc2)SCC3)cc1,22.2% (inactive)
3,CCc1cc2cc(C)ccc2nc1SCC(=O)Nc1cc(C)on1,-6.66% (inactive)
4,COc1cccc(CNC(=O)CC(NC(=O)c2ccccc2)c2ccccc2)c1 (configuration not stated),-2.43% (inactive)
5,O=[N+]([O-])c1cc(NCCO)c(N2CCCCCC2)c2nonc12,-4.05% (inactive)
6,CCCS(=O)(=O)N1CCC(C(=O)NC2CCCC(C)C2C)CC1 (configuration not stated),3.41% (inactive)
7,C[C@H](NC(=O)[C@@H]1Cc2ccccc2CN1)C(=O)Nc1ccc2c(c1)OCCO2,-6.47% (inactive)
8,CCc1cccc2c(C(=O)COC(=O)c3ccc(O)cc3)c[nH]c12,-22.3% (inactive)
9,CCc1cccc2c(C(=O)COC(=O)c3ccccc3)c[nH]c12,-6.08% (inactive)
10,O=C(c1ccco1)N1CCN(C(=O)C23CC4CC(CC(C4)C2)C3)CC1,-6.11% (inactive)
11,O=C(O)c1ccc(Nc2nc3ccc(Cl)cc3[nH]2)cc1,-11.1% (inactive)
12,O=C(O)c1ccc(-c2nnn(Cc3cccc(C(F)(F)F)c3)n2)cc1,16.4% (inactive)
13,CC1CCC(NC(=O)c2ccc(S(C)(=O)=O)cc2)CC1 (configuration not stated),-20% (inactive)
14,CCc1ccc(NC(=O)[C@H](C)NC(=O)C2CCN(C(=O)[C@@H](N)C(C)C)CC2)cc1,3.36% (inactive)
15,Cc1oc(-c2cccc(Cl)c2)nc1CN1CCC(C(=O)NC2CC2)CC1,-4.63% (inactive)
16,Cc1oc(-c2cccc(Cl)c2)nc1CN1CCC(C(=O)NCC2CCCO2)CC1 (configuration not stated),1.34% (inactive)
17,CCN(CCNC(=O)C1CCN(Cc2nc(-c3ccc(Cl)cc3)oc2C)CC1)c1ccccc1,6.02% (inactive)
18,CCN1CCN(CCNC(=O)C2CCN(Cc3nc(-c4ccc(Cl)cc4)oc3C)CC2)CC1,6.8% (inactive)
19,COCCCNC(=O)C(F)(F)C(F)(F)C(=O)NCCCOC,-11.6% (inactive)
20,S=C(NCCc1ccccn1)Nc1ccccc1,7.23% (inactive)
21,Cc1cccc(C)c1NC(=O)C[N+](C)(C)CC(O)COc1cccc2ccccc12 (configuration not stated),-1.2% (inactive)
22,Cc1cc(C)c(NC(=O)COc2nncc3ccccc23)c(C)c1,-9.5% (inactive)
23,CCn1cc(/C=C/C(=O)c2ccc(O)cc2)c(C)n1,2.07% (inactive)
24,O=c1c2ccccc2nc(-c2ccc([N+](=O)[O-])cc2)n1-c1ccccc1,-1.83% (inactive)
25,O=S1(=O)NC(=NC2CCCCCC2)c2ccccc21,-8.09% (inactive)

row,SMILES,inhibition
1,c1ccc2c(c1)C(=NCC1CCCO1)NC2=NCC1CCCO1 (configuration not stated),-5.37% (inactive)
2,CCOC(=O)[C@@H]1[C@H]2COc3cc(OC)ccc3[C@H]2N2C(=O)N(c3ccc(C(F)(F)F)cc3)C(=O)[C@@]12C,-14.6% (inactive)
3,CCOC(=O)c1c(C)[n+]([O-])c2ccc3c(non3O)c12,-9.19% (inactive)
4,CC(=O)c1c(C)[n+]([O-])c2ccc3c(non3O)c12,14.6% (inactive)
5,CCCn1c(SCC(=O)OCc2ccccc2)nc2c1c(=O)n(C)c(=O)n2C,-3.63% (inactive)
6,Cc1ccc(S(=O)(=O)N(C)C)cc1NC(=O)COC(=O)/C=C/c1ccc2ccccc2n1,-5.07% (inactive)
7,CCOc1ccc(NC(=O)C(=O)NCCN2CCN(S(=O)(=O)c3ccccc3)CC2)cc1,3.61% (inactive)
8,O=C1[C@@H]2C(c3cccnc3)=NO[C@@H]2C(=O)N1c1ccc(Br)cc1,-5.51% (inactive)
9,Oc1cccc2cc3cccc(O)c3c(O)c12,7.19% (inactive)
10,COc1cc2cccc(OC)c(=O)c2c(O)c1OC,-19.1% (inactive)
11,Cc1ccc(S(=O)(=O)NCC2CCC(C(=O)N3CCN(C)CC3)CC2)cc1 (configuration not stated),5.88% (inactive)
12,CC(C)(C)Cc1nnc(NS(=O)(=O)c2ccc([N+](=O)[O-])cc2)s1,-2.4% (inactive)
13,CC(Nc1nc(N2CCNCC2)nc2ccccc12)c1ccccc1 (configuration not stated),17.9% (inactive)
14,OCCNc1nc(N2CCCCC2)nc2ccccc12,4.37% (inactive)
15,CC(Nc1nc(-c2ccccc2)nc2ccccc12)c1ccccc1 (configuration not stated),18% (inactive)
16,CC(Nc1nc(N2CCN(S(C)(=O)=O)CC2)nc2ccccc12)c1ccccc1 (configuration not stated),-4.59% (inactive)
17,CC(C)S(=O)(=O)c1nsc2nc(=O)c(/C=C3\C=Nc4ccccc43)c(N)n12,-9.31% (inactive)
18,Cc1occc1C(=O)NNC(=O)Nc1ccc([N+](=O)[O-])cc1,0.48% (inactive)
19,CC(C)(Oc1ccc(Cl)cc1)C(=O)NCCN1C(=O)S/C(=C/c2cccnc2)C1=O,-8.14% (inactive)
20,O=C(CN1CCN(Cc2ccc3c(c2)OCO3)CC1)Nc1ccc(F)cc1,2.19% (inactive)
21,O=C(O)C1C2C=CC(O2)C1C(=O)NCc1ccc2c(c1)OCO2 (configuration not stated),4.49% (inactive)
22,O=C(O)C(Cc1c[nH]c2ccccc12)NS(=O)(=O)c1ccc2ccccc2c1 (configuration not stated),-4.9% (inactive)
